The values below come from ChEMBL document CHEMBL3988442, “University of Dundee, Small-Polar-MMV Screening Library” (2021).

Screen size: about 48,000 compounds; about 13,000 (27%) showed an effect of 50% or more. The list shows a part of the results.

In this assay the test system is Wolbachia pipientis. Put plainly: Anti-Wolbachia Cell-Based Screen. Type of assay: functional. Also noted: scale not given: in the data most compounds retested in dose-response had high values. The settings on record: 5 µM.
Turning to `Cn1cc(C2(C)CN(Cc3ccc(N4CCCC4)nc3)CCO2)cn1` (stereo not drawn), the “Percent Effect” value was -5.624%.
Take `COCC(=O)NCc1cc2n(n1)CCCN(CCCC1CCCC1)C2`: the “Percent Effect” value was 3.539%.
As for `COc1c(C2CCCN2C(=O)c2ccoc2C)c(C)nn1C` (stereo not drawn), the “Percent Effect” value is -17.99%.
In the case of `COCCc1noc(CNCC2CCCN2c2cccnn2)n1` (stereo not drawn), the “Percent Effect” value is recorded as 10.85%.
With `Cc1ncc2c(c1CNC(=O)C1(c3ccc(F)cc3)CC1)CCNC2`, the “Percent Effect” value is 13.15%.
As for `CC(C(=O)Nc1ccc2ccccc2c1)N1CCC(n2ccnc2)CC1` (stereo not drawn), the “Percent Effect” value is given as 14.62%.
The result for `O=S1(=O)c2cccnc2OC(Cc2ccccc2)CN1CC1CC1` (stereo not drawn) reads 92.92%; that for `Cc1ccc(S(=O)(=O)Nc2cnn(C3CCOCC3)c2)cc1C`, 113.9%.
As for `CS(=O)(=O)NCCC(=O)NC1(c2ccc(F)cc2)CCCC1`, the “Percent Effect” value is given as -19.35%.
Consider `CN(C)C(=O)N1C[C@@H]2CC[C@H](C1)N(Cc1nnc(C3CC3)o1)C2`, for which the “Percent Effect” value turned out to be 98.65%.
Take `Cc1ccc2c(n1)N(C)CCN(C(=O)C1CC1)C2.O=C(O)C(F)(F)F`: the “Percent Effect” value is reported as -19.49%.
In the case of `Cn1cc(-c2nnc3sc(C4CCC4)nn23)cn1`, the “Percent Effect” value is recorded as 131.8%.
For the compound `O=C(N1CCOCC1)N1CCCC1c1nc(-c2ccccn2)no1` (stereo not drawn), the “Percent Effect” value is reported as 12.43%.
Consider `CCc1nc(CN(C)Cc2nc(-c3ccccc3Cl)oc2C)no1`, for which the “Percent Effect” value is listed as -5.34%.
Turning to `OCCCN1CCCC1c1nc(Cc2ccc(F)cc2)no1` (stereo not drawn), the “Percent Effect” value is -4.354%.
Turning to `CN(CCOc1ccc(F)cc1)S(=O)(=O)N1CCOCC1`, the “Percent Effect” value is -1.618%.
As for `CCN1CC(C(=O)N2CC(Oc3ccccc3Cl)C2)CCC1=O` (stereo not drawn), the “Percent Effect” value was -27.16%.
Consider `Cc1noc(C)c1C(=O)N1CC[C@H]2C[C@@H](c3ccncn3)O[C@@H]2C1`, for which the “Percent Effect” value was -6.202%.
As for `C=Cn1ncc(CN2C[C@@H]3CCCN3C[C@@H]2CCSC)c1C`, the “Percent Effect” value worked out at 137.5%.
As for `Cc1nc(C)n(CC2CCCN(CCOc3ccccc3C#N)C2)n1` (stereo not drawn), the “Percent Effect” value is 99.48%.
Regarding `CC(c1ccco1)N(C(=O)c1cc2c([nH]c1=O)CCCC2=O)C1CC1` (stereo not drawn), the “Percent Effect” value came out at -5.594%.
Take `CC[C@@H](c1ccccc1)n1c(CCN)n[nH]c1=O`: the “Percent Effect” value was found to be 91.36%.
For the compound `CC(C)NC(=O)N[C@H]1C[C@@H](c2nc(-c3ccncc3)no2)N(C)C1`, the “Percent Effect” value is listed as -7.5%.
For the compound `Cc1cc(C)n(C2CN(C(=O)Cn3c(=O)c(C)nc4ccccc43)C2)n1`, the “Percent Effect” value is -1.32%.
Consider `O=C(O)C(F)(F)F.O=C(c1ccsc1)N1CCc2c(COCC3CC3)cncc2C1`, for which the “Percent Effect” value was -5.644%.
The same measure for `Cc1cccc(C(=O)NCC2CCS(=O)(=O)C2)n1` (stereo not drawn): 20.7%.
For the compound `CC(C)Oc1ccc(C(=O)N2CCCC2c2cnn(C)c2)cn1` (stereo not drawn), the “Percent Effect” value is listed as 97.67%.
Regarding `CCC[C@@H]1CN(C(=O)Cc2sc(C)nc2C)C[C@H]1C(=O)O`, the “Percent Effect” value is 9.333%.
Regarding `Cc1cccc(CN2CCc3c(COCC(=O)N(C)C)nn(C)c3C2)n1.O=C(O)C(F)(F)F.O=C(O)C(F)(F)F`, the “Percent Effect” value is 1.951%.
On to `COCCN1C[C@@H](C)[C@@]2(COCCN(C(=O)c3ccoc3)C2)C1`, for which the “Percent Effect” value is 1.711%.
Turning to `CCSCC(C)NCc1nncn1C1CCCCC1` (stereo not drawn), the “Percent Effect” value is recorded as -19.08%.
For `COc1cc(C(C)NCc2scnc2C)ccc1SC(F)F` (stereo not drawn), the “Percent Effect” value is recorded as -45.23%.
As to `COCCN1C[C@H]2CN(C(=O)c3ccno3)CCN2C1=O`, the “Percent Effect” value worked out at 3.514%.
With `CSC1=Nc2c(cnn2-c2cccc(Cl)c2)C2=NCCCN12`, the “Percent Effect” value is listed as 101.8%.
Consider `COC(=O)CC1CN(Cc2ccn(-c3ccc(F)cc3)n2)CCO1` (stereo not drawn), for which the “Percent Effect” value is recorded as -16.13%.
The result for `CCN1CCN(C[C@@H]2CN(c3ncc(Cl)cc3Cl)C[C@@H]2CO)CC1` reads -5.198%; that for `CN(CCn1cccn1)S(=O)(=O)N1CCCC1c1ccco1` (stereo not drawn), -2.44%; that for `O=C(Nc1cccn(CC(F)(F)F)c1=O)c1ccc(F)cc1`, 7.272%.
`Cc1cc(CNc2cc(Cl)ccc2OCCS(C)(=O)=O)no1`: the “Percent Effect” value is 12.16%.
Regarding `CCOc1cc(CNCCCn2ccnc2)cc(Cl)c1OC`, the “Percent Effect” value is reported as -2.323%.
As to `O=C(O)C(F)(F)F.O=C(O)C(F)(F)F.O=C(O)C(F)(F)F.c1ccc(CN2Cc3[nH]nc(COc4cccnc4)c3C2)nc1`, the “Percent Effect” value is on record as 6.723%.
Take `Nc1ncccc1C(=O)NCc1ccc(Br)cc1`: the “Percent Effect” value worked out at 135.9%.
Regarding `COC(=O)Cc1cccc(NC(=O)Cc2ccon2)c1`, the “Percent Effect” value turned out to be 4.933%.
The result for `CC(C(=O)O)N1CC2(CCC1=O)CCN(CCSc1ccccc1)CC2` (stereo not drawn) reads -16.96%.
As to `COC(=O)C(CCSC)NC(=O)Cc1c(C)nn(-c2ccccc2)c1C` (stereo not drawn), the “Percent Effect” value is listed as -1.135%.
Take `Cc1ccc(-c2cc(C(=O)N(C)Cc3noc4c3CCCC4)[nH]n2)o1`: the “Percent Effect” value was determined as 119%.
With `O=C(C1CCOC1)N1CCC2(CC1)COCCN(Cc1ccncc1)C2.O=C(O)C(F)(F)F.O=C(O)C(F)(F)F` (stereo not drawn), the “Percent Effect” value was determined as -2.392%.
`Cc1cnc(N2CCC3(CC2)CC3C(=O)NCC2CC2)nc1` (stereo not drawn): the “Percent Effect” value was determined as -18.23%.
The result for `CC(C)NC(=O)CCNC(=O)c1c(Br)c2ccccc2n1C` reads 2.193%; that for `O=C(O)C(c1ccc2[nH]ccc2c1)N1CCN(c2cnccn2)CC1` (stereo not drawn), -11.7%; that for `CCN(C)c1ncnc2c1CCN(Cc1ccoc1)CC2`, 5.87%.
`Cc1csc(CNC(=O)Nc2ccc3c(c2)OCO3)n1`: the “Percent Effect” value is 95.91%.
On to `O=C(NCC1CC1)[C@@H]1CC[C@@H]2[C@@H](CCN2Cc2ccc(F)c(F)c2)O1.O=C(O)C(F)(F)F`, for which the “Percent Effect” value was 110.1%.
